# LASV entry inh – qHTS for Inhibitors of binding or entry into cells for Lassa Virus; Lassa virus pseudotype entry inhibition, cell reporter; Potency, µM (highest dose often 37.9 µM), inactives show at the top dose activity change, negative = inhibition, actives largely listed as inhibitors; 300,000 compounds, 1.2% hits; AID 540256, 2011; calls by dose curve; tested in HEK293 cells; further: potency means the concentration at half of the fitted maximal effect; nearly all actives have a fitted effect of over 50% in size
# MARV entry inh – qHTS for inhibitors of binding or entry into cells for Marburg Virus; Marburg virus pseudotyped entry inhibition, cell reporter; Potency, µM (doses to about 37.8 µM), inactives show top-dose activity change, negative = inhibition, usual class: inhibitors; 300,000 compounds, 1.8% hits; AID 540276, 2011; calls by dose curve; tested in HEK293 cells; further: potency means the concentration at half of the fitted maximal effect
# FMDV antiviral – High Throughput Screening for Foot and Mouth Disease Virus Antivirals. Potency, µM (doses to about 57.9 µM), for inactives: top-dose activity change, negative = inhibition, usual class: inhibitors. FMDV antiviral cell-based qHTS. 410,000 compounds, 1.2% hits; calls by dose curve; tested in HEK293T cells; further: read-out not given here; potency means the concentration at half of the fitted maximal effect; nearly all actives have a fitted effect of over 45% in size
# FBPA Giardia inh – qHTS Assay for Inhibitors of Fructose-1,6-bisphosphate Aldolase from Giardia Lamblia | purified Giardia FBPA | Potency, µM (titrated, usually from 59.6 µM), for the others: at the highest dose activity, negative = inhibition, most hits filed as inhibitors | 290,000 compounds, 0.71% hits | AID 2451, 2010; further: potency means the concentration at half of the fitted maximal effect; nearly all actives have a fitted effect of over 55% in size
# Target sequence (A8B2U2 whole entry, looked up): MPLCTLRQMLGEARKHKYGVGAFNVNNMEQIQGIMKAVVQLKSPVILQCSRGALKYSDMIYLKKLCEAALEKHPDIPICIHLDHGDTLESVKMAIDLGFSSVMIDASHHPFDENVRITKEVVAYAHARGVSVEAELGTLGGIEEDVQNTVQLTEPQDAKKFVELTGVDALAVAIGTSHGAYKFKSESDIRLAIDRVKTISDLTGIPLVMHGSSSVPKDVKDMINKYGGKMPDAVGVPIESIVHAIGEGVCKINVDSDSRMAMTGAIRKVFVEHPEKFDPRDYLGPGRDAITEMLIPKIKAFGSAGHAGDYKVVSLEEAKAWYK
#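 40 nM FBPA preincubated 10 min at RT with compound (up to 57.5 uM final), then substrate plus GAPDH/TPI/NAD/arsenate coupling and diaphorase/resazurin added. Fluorescence read after 20 min at RT, 525/598 nm.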
# HCMV inh – qHTS Assay for inhibitors of the human cytomegalovirus (HCMV); HFF cells, HCMV-luciferase reporter, 72 h; hits give low values; activity change, negative = inhibition, % at 57.5 µM; 410,000 compounds, 4.5% hits; AID 1259415, 2018; in the data active means activity change below about -60%; inconclusive means no clear call, values can overlap the other calls; inactive means above about -39%
#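 Luciferase read-out from HCMV-luciferase-infected HFFs (MOI 1 PFU/cell) 72 h post infection at 37C; compounds added after 16 h cell attachment; activity normalized between buffer-only basal and Salinomycin (10uM) inhibitor controls.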
# HCV inhibitor – qHTS Assay for Inhibitors of Hepatitis C Virus (HCV); 340,000 compounds, 3.4% hits; Potency, µM (highest dose often 41.8 µM), inactives show at the top dose activity change, negative = inhibition, hits mostly inhibitors; Huh7.5.1 HCVcc-Cre infection, luciferase reporter, 44 h; further: potency means the concentration at half of the fitted maximal effect
#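 A cell-based infection assay in which seeded cells (1,000 per well) receive test compound after 4 h, are inoculated with HCVcc-Cre at approximately 0.5 moi, and are incubated 44 h before luminescence detection.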
# Starred values were filed as active, the others as inactive; ? = inconclusive; · = not tested or not shown; [ ] = dose if it differs, or a comment. Only some compounds are listed: those with a hit (about 8.3% of all), similar ones and a draw of the others. Unless noted, the call rests on the fitted dose curve; in most records, active means well fitted curve in the direction sought with a large enough effect; inconclusive means small, poorly fitted or top-dose-only effect, or another doubt; inactive means no such curve, though single readings can be large; an effect the other way counts as inactive or inconclusive. On the % scale 0 is the no-effect control and ±100 the full control effect.
SMILES,LASV entry inh,MARV entry inh,FMDV antiviral,FBPA Giardia inh,HCMV inh,HCV inhibitor
CC(=O)OCc1c(-c2ccccc2)c2cc([N+](=O)[O-])ccc2n1C,19%[46.1 µM],-28%[46.1 µM],-26%,10%,-77*,13µM*
CCOC(=O)C1(CCc2ccccc2)CCN(Cc2ccc(C(=O)OC)cc2)CC1,·,·,?,-1%,-10,-17%
CC(O)(c1ccc(Cl)cc1)c1ccc(Cl)cc1,·,·,·,0%,·,·
Cc1ccc(C#C[C@@H]2C=C[C@H](Oc3ccc4c(c3)OCO4)[C@@H](CO)O2)c(C)c1,·,11%[14.2 µM],·,·,·,·
CCOC(=O)c1c(C)[nH]c(C)c1S(=O)(=O)N(C)CC(=O)Nc1ccc(C)cc1Br,-19%[46.1 µM],·,12%,·,-17,·
CCCCc1c(-c2cccc(Br)c2)ncn1CCc1ccccc1OC,·,·,?,·,-101*,·
COCC=CC1=CC2=CC(=O)C(C)(OC(=O)c3cnc4ccccc4n3)C(=O)C2=CN1Cc1ccc(OC)cc1 (centres undefined),·,-2%[14.2 µM],·,·,·,·
CC(C)OCCCNC(=O)CN1C(=O)c2ccccc2Sc2ncccc21,4%[46.1 µM],·,-13%,·,-23,·
CC(=O)NC(c1ccco1)c1cc(Cl)c2cccnc2c1O (centres undefined),·,·,-11%,·,-89*,·
Clc1nc(NCCc2ccccc2)c2cn[nH]c2n1,?,?,?,·,-61*,?
C[C@@]12C(=O)Nc3cc(Cl)ccc3C(=O)N1[C@H]1c3cc(Br)ccc3OC[C@@H]1[C@@H]2c1ccccc1,·,·,-11%,·,-64*,10µM*
COc1ccc(-c2cc(C(F)(F)F)n3ncc(C(=O)NCC4CCCO4)c3n2)cc1 (centres undefined),16%,-6%,0%,-1%,?,6%
C=CCC1(CC=C)CCCN1C(=O)c1cc(COc2cccc(OC)c2)on1,·,·,-24%,·,0,14µM*
COc1ccccc1NC(=O)COC(=O)c1cc(C)oc1C,0%[46.1 µM],1%[46.1 µM],-4%,·,-79*,-22%
CCOC(=S)SCC(=O)Nc1ncc(C)s1,7%,?,25µM*,?,0,?
CCC/C=C(\CCC)C(NS(=O)(=O)c1ccc(-c2ccccc2)cc1)c1ccc(C(=O)OC)cc1 (centres undefined),·,·,·,-1%,·,·
CCCCCCN(C(=O)CCCCCN1C(=O)NC(c2ccc(-c3ccccc3)cc2)C(C(=O)OCc2ccccc2)=C1C)C(C)C(=O)NCCCC (centres undefined),?,?,·,0%,42,-6%[8.37 µM]
O=C(N/N=C/c1cc(Br)c(Br)s1)c1ccncc1,10µM*,?,19%,-1%,-90*,?
CN(c1ccccc1)S(=O)(=O)c1cccc(NC(=O)Cn2cnc3ccccc3c2=O)c1,?,-16%,?,-5%,-21,2.8µM*
Cc1ccc(C2CC(c3cccs3)=NN2C(=O)CCl)cc1 (centres undefined),?,?,18µM*,10%,-101*,2.8µM*
COc1ccccc1NC(=O)C1CCN(S(=O)(=O)c2ccc3c(c2)CC(C)N3C(C)=O)CC1 (centres undefined),12%[46.1 µM],-2%[46.1 µM],-14%,12%,-18,-2%
CCOC(=O)Cc1ccc(NC(=O)N2CCc3c(sc4c3CCCC4)C2c2ccc(F)cc2)cc1 (centres undefined),0%[46.1 µM],·,-8%,·,0,·
Cc1ccc(OC[C@H](O)CNS(=O)(=O)c2ccccc2C(=O)O)cc1,·,2%[46.1 µM],·,·,·,·
CC1CCc2nc(NC(=O)c3cc(C(C)(C)C)nn3C)sc2C1 (centres undefined),·,·,-11%,0%,23,-1%
Cc1cc(C)cc([C@H]2C[C@]34CN(C(=O)OC(C)(C)C)S(=O)(=O)[C@H]3C[C@H]2O4)c1,·,·,·,·,-12,·
SMILES,LASV entry inh,MARV entry inh,FMDV antiviral,FBPA Giardia inh,HCMV inh,HCV inhibitor
COc1ccc(-c2nc(-c3ccc4c(c3)OCO4)[nH]c2-c2ccc(OC)cc2)cc1,?,?,?,-4%,-102*,8.9µM*
CCN1CCN(c2ccc(S(=O)(=O)N3CCCCC3)cc2NC(=O)c2ccc([N+](=O)[O-])o2)CC1,?,?,-3%,·,-28,3.5µM*
Cc1ccc(NC(=S)N(CCCN2CCCC2)Cc2cccn2Cc2ccc(Cl)cc2)cc1Cl,1.1µM*,8.9µM*,-22%,-1%,-12,0.56µM*
CC(=O)N1CCN(c2ccc(NC(=O)c3ccc4c(c3)OCO4)cc2)CC1,3%,-8%,8%,-4%,31,10%
CC[C@H](C)[C@H](NC(=O)CNC(=O)[C@H](CCCNC(=N)N)NC(=O)[C@H](CO)NC(=O)[C@H](C)NC(=O)[C@H](Cc1ccc(O)cc1)NC(=O)[C@H](Cc1c[nH]c2ccccc12)NC(=O)[C@H](C)NC(=O)[C@@H]1CCCN1C(=O)[C@H](CC(N)=O)NC(=O)[C@@H](NC(=O)[C@H](CC(=O)O)NC(=O)[C@@H]1CCCN1C(=O)[C@@H](N)[C@@H](C)O)[C@@H](C)CC)C(=O)N[C@@H](CCCNC(=N)N)C(=O)N1CCC[C@H]1C(=O)N[C@H](C(=O)NCC(=O)N[C@@H](CCCNC(=N)N)C(=O)N[C@@H](Cc1ccccc1)C(N)=O)C(C)C,·,·,·,10%,·,·
Cc1cccc(C(=O)Nc2nnc(S(=O)(=O)N(C)Cc3ccc(Cl)cc3)s2)c1,26%[46.1 µM],·,-14%,·,?,·
COc1cc(C(=O)OCC(=O)Nc2ccc(OC(F)F)cc2)cc(OC)c1OC,?,?,0%,7%,-11,?
CCOc1ccc2nc(N(CCN(C)C)C(=O)c3ccc4c(c3)CCCC4)sc2c1,?,?,-21%,·,·,?
NC(=S)NN=Cc1cc(-c2cccc(N)c2)ccn1,·,·,0%,·,-100*,·
CC(C)(C)c1ccc(C(=O)Nc2ccc(Oc3cccnc3)nc2)cc1,?,9%,35µM*,-6%,-66*,2.8µM*
O=C(NCc1nnc2n1CCN(Cc1cccc(C(F)(F)F)c1)CC2)c1ccncc1,·,·,-12%,·,·,·
CCc1noc(C)c1C(=O)Nc1ccc(Cl)c(S(=O)(=O)N2CCCCC2)c1,-17%,?,22µM*,·,-35,?
CC1(C)CCN2CCC(C)(C)c3c(O)ccc1c32,·,·,?,?,-91*,-24%
Cc1ccc(CN2CCC=CS2(=O)=O)cc1,·,?,·,·,-15,·
CCOc1cc(C(=O)N/N=C/c2ccoc2)cc(OCC)c1OCC,·,·,5%,·,-88*,-16%
CC(=O)c1c(CSc2ccccc2)oc2ccc(O)c(CN(C)C)c12,?,?,-11%,-9%,-69*,?
CC(=O)Nc1ccc2c(c1)n(C)c(=O)n2C,26%,3%,17%,-5%,120,20%
O=C(NCc1ccncc1)c1cc2ccccc2nc1Cl,17%[46.1 µM],10%[46.1 µM],-11%,0%,-79*,-5%
COc1ccc(Nc2nc3cc(Cl)c(Cl)cc3n3cnnc23)cc1Cl,16%[46.1 µM],-19%[46.1 µM],1%,·,-1,·
Cc1ccc(OCc2cc(C(=O)N(C)Cc3cnn(-c4ccccc4C)c3)no2)cn1,7.9µM*,?,0%,·,-26,11µM*
Cc1ccc(N(CC(=O)Nc2ccc(Br)cc2)S(=O)(=O)c2cccs2)cc1,3%[46.1 µM],4%[46.1 µM],5%,·,-19,·
O=C(O)CCCCNCc1ccccc1,14%,14%,·,-4%,-12,2%
